As a reminder, the AC50 is the concentration giving half of the maximal activity seen.

Each structure is given as a SMILES string. Activity calls are given as the source filed them. The calls were made as follows: active = hit-call score of the fitted dose curve at least 0.9, where 1 is the maximum; inactive = score below 0.9.

Signal transducer and activator of transcription 3 (Homo sapiens), sequence (P40763 whole entry, looked up): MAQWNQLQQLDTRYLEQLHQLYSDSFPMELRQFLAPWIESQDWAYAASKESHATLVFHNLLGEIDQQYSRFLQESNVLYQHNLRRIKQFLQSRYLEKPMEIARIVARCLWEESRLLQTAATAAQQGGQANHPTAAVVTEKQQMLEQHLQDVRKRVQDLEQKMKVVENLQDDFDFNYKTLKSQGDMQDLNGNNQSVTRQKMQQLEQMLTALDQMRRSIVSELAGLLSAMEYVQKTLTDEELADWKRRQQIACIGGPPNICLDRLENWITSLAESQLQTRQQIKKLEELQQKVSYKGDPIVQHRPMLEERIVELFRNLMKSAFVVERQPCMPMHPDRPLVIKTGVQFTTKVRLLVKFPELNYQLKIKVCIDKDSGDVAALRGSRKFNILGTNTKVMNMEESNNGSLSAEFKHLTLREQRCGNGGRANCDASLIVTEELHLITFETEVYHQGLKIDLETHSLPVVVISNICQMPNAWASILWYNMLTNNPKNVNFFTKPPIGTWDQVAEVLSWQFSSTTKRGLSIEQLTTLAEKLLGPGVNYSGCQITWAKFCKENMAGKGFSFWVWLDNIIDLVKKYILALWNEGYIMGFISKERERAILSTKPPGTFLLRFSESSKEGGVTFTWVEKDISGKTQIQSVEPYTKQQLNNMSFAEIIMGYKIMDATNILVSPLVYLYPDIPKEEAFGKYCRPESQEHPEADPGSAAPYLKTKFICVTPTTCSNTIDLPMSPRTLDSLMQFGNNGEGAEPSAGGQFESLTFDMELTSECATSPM

System in the first assay: not listed separately
As to the kind of experiment: ATG_SREBP_CIS: Attagene CIS-FACTORIAL HepG2 Assay for human Sterol Regulatory Element Binding (SREBP) (AID 2282962). The following applies: HepG2 Attagene cis-factorial SREBP reporter, mRNA; actives raise or lower the signal. The gist of the method:
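HepG2 cells transiently transfected with multiplexed cis-promoter reporter units sensing endogenous transcription factors; reporter mRNA measured 24 h after dosing by RT-PCR, 6-FAM labeling, HpaI digestion and capillary electrophoresis. Bidirectional fit versus DMSO.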
Take `C=C(C)C(=O)OCCOC1CC2CC1C1C=CCC21` (centres undefined): the compound was classed as inactive.

Consider `C=C(C)CNCC`, for which the outcome was inactive.

For the compound `CCC1(C)NC(=O)NC1=O` (centres undefined), the compound was called inactive.

As to `COc1cc(Cl)c(OC)cc1N`, the compound was called inactive.

On to `CCCCC(CC)(CO)CO`, for which the compound was called inactive.

As for `CC1(C)C(=O)N(Cl)C(=O)N1Br`, the outcome was inactive.

As to `CC(C)CC(C)CC(O)CC(C)C` (centres undefined), the call was inactive.

As for `COC(CC(C)CCCC(C)(C)O)OC` (centres undefined), the outcome was inactive.

In the case of `c1ccc2cc(Nc3ccc(Nc4ccc5ccccc5c4)cc3)ccc2c1`, the compound was called inactive.

`CCCCCCCC(=O)OCCCCCC`: the compound was called inactive.

For `COc1cc([C@@H]2c3cc4c(cc3[C@@H](O[C@@H]3O[C@@H]5CO[C@@H](C)O[C@H]5[C@H](O)[C@H]3O)[C@H]3COC(=O)[C@H]23)OCO4)cc(OC)c1O`, the call was inactive.

For `CC(=O)C(C)O` (centres undefined), the outcome was inactive.

In the case of `CCOC(=O)CN`, the call was inactive.

Turning to `CCCOC(=O)c1c(Cl)c(Cl)c(Cl)c(Cl)c1C(=O)OCCC`, the AC50 is 100 µM (active).

As to `Cc1ccc(OC(=O)c2ccccc2O)cc1`, the call was inactive.

In the case of `C=C(C)C(=O)OCC(CC)(COC(=O)C(=C)C)COC(=O)C(=C)C`, the compound was called inactive.

Take `Cc1ccc2c(c1)C(=O)OC2=O`: the call was inactive.

Turning to `C=Cc1ccc(C)cc1`, the outcome was inactive.

For `CC1(C)C2=CCCC(C)(C)[C@]23CC[C@H]1C3`, the AC50 was 53.2 µM (active).

`C=CCCC(=O)/C=C/C1C(C)=CCCC1(C)C` (centres undefined): the AC50 was 100 µM (active).

On to `COC(=O)c1ccc([N+](=O)[O-])cc1`, for which the call was inactive.

For the compound `Cc1ncc[nH]1`, the compound was classed as inactive.

With `O=c1[nH]c(=O)c2cn[nH]c2[nH]1`, the compound was classed as inactive.

Regarding `CCCC(=O)OCCc1ccccc1`, the call was inactive.

With `Nc1ccc2cc(S(=O)(=O)O)cc(O)c2c1N=Nc1ccccc1C(F)(F)F`, the result was inactive.

Take `N[C@@H](Cc1cc(I)c(Oc2cc(I)c(O)c(I)c2)c(I)c1)C(=O)O`: the AC50 is 22.7 µM (active).

`O=C(O)CCCCCCCCC(=O)O`: the compound was called inactive.

Consider `CCOc1ccc(NC(=O)CC(C)O)cc1` (centres undefined), for which the outcome was inactive.

`[Cl][Au]([Cl])[Cl]`: the compound was classed as inactive.

With `Cc1c(Cl)cccc1[N+](=O)[O-]`, the result was inactive.

As for `CCOC(=O)[C@@H](C)Oc1ccc(Oc2nc3ccc(Cl)cc3o2)cc1`, the compound was classed as inactive.

Turning to `CCCCCCOC(=O)CCC`, the outcome was inactive.

Consider `CC1C2CC(CC2C2CCCC(O)C2)C1(C)C` (centres undefined), for which the result was inactive.

Take `COc1ccc(N=Nc2cc(C)c(N=Nc3ccc(S(=O)(=O)O)cc3)cc2OC)cc1`: the AC50 is 162 µM (active).

The next assay concerns the target Signal transducer and activator of transcription 3 (Homo sapiens) (UniProt P40763). Description: ATG_STAT3_CIS: Attagene CIS-FACTORIAL HepG2 Assay for human Signal Transducer and Activator of Transcription 3 (STAT3) (AID 2282963). The following applies: HepG2, Attagene cis-factorial STAT3 reporter transcription; actives raise or lower the signal. In short, it runs like this:
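Transcript-level reporter assay. HepG2 transient MRTU transfection, 24 h exposure, fluorescence detection after RT-PCR and CE; DMSO baseline.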
With `C=C(C)C(=O)OCCOC1CC2CC1C1C=CCC21` (centres undefined), the compound was classed as inactive.

As to `C=C(C)CNCC`, the call was inactive.

For `CCC1(C)NC(=O)NC1=O` (centres undefined), the compound was called inactive.

Regarding `COc1cc(Cl)c(OC)cc1N`, the compound was called inactive.

For `CCCCC(CC)(CO)CO`, the compound was called inactive.

Turning to `CC1(C)C(=O)N(Cl)C(=O)N1Br`, the compound was classed as inactive.

On to `CC(C)CC(C)CC(O)CC(C)C` (centres undefined), for which the outcome was inactive.

`COC(CC(C)CCCC(C)(C)O)OC` (centres undefined): the outcome was inactive.

For `c1ccc2cc(Nc3ccc(Nc4ccc5ccccc5c4)cc3)ccc2c1`, the call was inactive.

Consider `CCCCCCCC(=O)OCCCCCC`, for which the result was inactive.

With `COc1cc([C@@H]2c3cc4c(cc3[C@@H](O[C@@H]3O[C@@H]5CO[C@@H](C)O[C@H]5[C@H](O)[C@H]3O)[C@H]3COC(=O)[C@H]23)OCO4)cc(OC)c1O`, the compound was classed as inactive.

As to `CC(=O)C(C)O` (centres undefined), the compound was called inactive.

As for `CCc1ccc(O)cc1`, the compound was called inactive.

Turning to `CCOC(=O)CC(C)O` (centres undefined), the compound was called inactive.

In the case of `CCOC(=O)CN`, the compound was called inactive.

As for `CCCOC(=O)c1c(Cl)c(Cl)c(Cl)c(Cl)c1C(=O)OCCC`, the outcome was inactive.

For `C/C=C(\C)C(=O)OCCc1ccccc1`, the result was inactive.

With `Cc1ccc(OC(=O)c2ccccc2O)cc1`, the call was inactive.

For the compound `C=C(C)C(=O)OCC(CC)(COC(=O)C(=C)C)COC(=O)C(=C)C`, the call was inactive.

For `Cc1ccc2c(c1)C(=O)OC2=O`, the call was inactive.

Take `C=Cc1ccc(C)cc1`: the compound was classed as inactive.

Regarding `CC1(C)C2=CCCC(C)(C)[C@]23CC[C@H]1C3`, the compound was classed as inactive.

For the compound `C=CCCC(=O)/C=C/C1C(C)=CCCC1(C)C` (centres undefined), the result was inactive.

Consider `COC(=O)c1ccc([N+](=O)[O-])cc1`, for which the result was inactive.

As to `Cc1ncc[nH]1`, the result was inactive.

With `O=c1[nH]c(=O)c2cn[nH]c2[nH]1`, the result was inactive.

Take `C[Si](C)(C)O[Si](C)(C)C`: the outcome was inactive.

Consider `CCCC(=O)OCCc1ccccc1`, for which the call was inactive.

Turning to `Nc1ccc2cc(S(=O)(=O)O)cc(O)c2c1N=Nc1ccccc1C(F)(F)F`, the outcome was inactive.

Turning to `N[C@@H](Cc1cc(I)c(Oc2cc(I)c(O)c(I)c2)c(I)c1)C(=O)O`, the compound was called inactive.

On to `O=C(O)CCCCCCCCC(=O)O`, for which the result was inactive.

As for `CCOc1ccc(NC(=O)CC(C)O)cc1` (centres undefined), the result was inactive.

As for `Cc1[nH]c(=O)c(C#N)cc1-c1ccncc1`, the compound was classed as inactive.

In the case of `[Cl][Au]([Cl])[Cl]`, the result was inactive.

Turning to `Cc1c(Cl)cccc1[N+](=O)[O-]`, the result was inactive.

Regarding `CCOC(=O)[C@@H](C)Oc1ccc(Oc2nc3ccc(Cl)cc3o2)cc1`, the compound was called inactive.

In the case of `CCCCCCOC(=O)CCC`, the call was inactive.

Take `CC1C2CC(CC2C2CCCC(O)C2)C1(C)C` (centres undefined): the call was inactive.

Turning to `COc1ccc(N=Nc2cc(C)c(N=Nc3ccc(S(=O)(=O)O)cc3)cc2OC)cc1`, the AC50 is 162 µM (active).

System in a further assay: not listed separately
As to the kind of experiment: ATG_TA_CIS: Attagene CIS-FACTORIAL HepG2 Assay for human TA Basal Promoter (AID 2282964). The following applies: HepG2 Attagene CIS-factorial TA basal promoter reporter; actives raise or lower the signal. The gist of the method: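 HepG2 cells transiently transfected with multiplexed cis-promoter reporter units, dosed 24 h. Reporter mRNA measured by RT-PCR, 6-FAM labelling, HpaI digestion and capillary electrophoresis; bidirectional fit versus DMSO baseline, serving as background control.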
For the compound `C=C(C)C(=O)OCCOC1CC2CC1C1C=CCC21` (centres undefined), the compound was classed as inactive.

As to `C=C(C)CNCC`, the outcome was inactive.

As for `CCC1(C)NC(=O)NC1=O` (centres undefined), the compound was called inactive.

On to `COc1cc(Cl)c(OC)cc1N`, for which the compound was classed as inactive.

In the case of `CCCCC(CC)(CO)CO`, the call was inactive.

As to `CC(C)CC(C)CC(O)CC(C)C` (centres undefined), the call was inactive.

As to `COC(CC(C)CCCC(C)(C)O)OC` (centres undefined), the outcome was inactive.

Take `c1ccc2cc(Nc3ccc(Nc4ccc5ccccc5c4)cc3)ccc2c1`: the outcome was inactive.

Turning to `CCCCCCCC(=O)OCCCCCC`, the result was inactive.

On to `COc1cc([C@@H]2c3cc4c(cc3[C@@H](O[C@@H]3O[C@@H]5CO[C@@H](C)O[C@H]5[C@H](O)[C@H]3O)[C@H]3COC(=O)[C@H]23)OCO4)cc(OC)c1O`, for which the compound was classed as inactive.

Regarding `CC(=O)C(C)O` (centres undefined), the compound was classed as inactive.

With `CCOC(=O)CN`, the compound was called inactive.

As for `CCCOC(=O)c1c(Cl)c(Cl)c(Cl)c(Cl)c1C(=O)OCCC`, the result was inactive.

`Cc1ccc(OC(=O)c2ccccc2O)cc1`: the outcome was inactive.

Consider `Cc1ccc2c(c1)C(=O)OC2=O`, for which the compound was called inactive.

Turning to `C=Cc1ccc(C)cc1`, the compound was classed as inactive.

Consider `C=CCCC(=O)/C=C/C1C(C)=CCCC1(C)C` (centres undefined), for which the call was inactive.

For the compound `COC(=O)c1ccc([N+](=O)[O-])cc1`, the call was inactive.

On to `Cc1ncc[nH]1`, for which the result was inactive.

As to `O=c1[nH]c(=O)c2cn[nH]c2[nH]1`, the compound was called inactive.

Take `C[Si](C)(C)O[Si](C)(C)C`: the result was inactive.

Take `CCCC(=O)OCCc1ccccc1`: the call was inactive.

As to `N[C@@H](Cc1cc(I)c(Oc2cc(I)c(O)c(I)c2)c(I)c1)C(=O)O`, the compound was called inactive.

`O=C(O)CCCCCCCCC(=O)O`: the call was inactive.

With `CCOc1ccc(NC(=O)CC(C)O)cc1` (centres undefined), the result was inactive.

For the compound `Cc1[nH]c(=O)c(C#N)cc1-c1ccncc1`, the result was inactive.

On to `[Cl][Au]([Cl])[Cl]`, for which the compound was called inactive.

Consider `Cc1c(Cl)cccc1[N+](=O)[O-]`, for which the call was inactive.

Regarding `CCOC(=O)[C@@H](C)Oc1ccc(Oc2nc3ccc(Cl)cc3o2)cc1`, the compound was classed as inactive.

As for `CCCCCCOC(=O)CCC`, the compound was called inactive.

For `COc1ccc(N=Nc2cc(C)c(N=Nc3ccc(S(=O)(=O)O)cc3)cc2OC)cc1`, the outcome was inactive.
